A selection: hits, their analogues and other compounds. The true share with any hit is near 0.27%.
TRPV1 PAM – human TRPV1 potentiation; TRPV1-expressing cells, Fluo-8 calcium influx, capsaicin EC20 potentiation; AID 540277; 320,000 tested, 0.02% active; potentiation, % at 8.33 µM; Q8NER1; in the data active = potentiation above about 80%; inconclusive = between about 30% and that limit; note: 0% is about no effect
Target sequence (Q8NER1 whole entry, looked up): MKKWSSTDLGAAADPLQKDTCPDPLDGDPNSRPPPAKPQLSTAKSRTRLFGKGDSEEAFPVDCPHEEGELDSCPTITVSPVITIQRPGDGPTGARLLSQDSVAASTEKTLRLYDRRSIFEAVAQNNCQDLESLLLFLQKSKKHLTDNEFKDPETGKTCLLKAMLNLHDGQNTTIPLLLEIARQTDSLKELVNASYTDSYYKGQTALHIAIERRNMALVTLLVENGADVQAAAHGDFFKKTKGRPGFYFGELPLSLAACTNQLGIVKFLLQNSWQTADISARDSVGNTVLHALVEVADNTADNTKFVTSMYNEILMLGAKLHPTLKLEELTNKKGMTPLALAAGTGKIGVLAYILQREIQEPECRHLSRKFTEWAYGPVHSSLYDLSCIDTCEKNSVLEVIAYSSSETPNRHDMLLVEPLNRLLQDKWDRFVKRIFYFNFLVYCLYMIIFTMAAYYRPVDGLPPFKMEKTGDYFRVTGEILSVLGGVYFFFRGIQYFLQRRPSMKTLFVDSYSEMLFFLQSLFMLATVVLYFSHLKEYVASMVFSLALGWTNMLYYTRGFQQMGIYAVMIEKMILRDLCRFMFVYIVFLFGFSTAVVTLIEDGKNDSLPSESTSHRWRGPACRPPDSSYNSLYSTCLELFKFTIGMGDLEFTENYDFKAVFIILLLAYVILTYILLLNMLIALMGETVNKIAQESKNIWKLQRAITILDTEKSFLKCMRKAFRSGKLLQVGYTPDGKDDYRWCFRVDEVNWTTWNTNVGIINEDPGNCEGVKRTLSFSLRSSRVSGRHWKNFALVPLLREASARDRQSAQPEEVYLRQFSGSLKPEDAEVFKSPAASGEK
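Cells expressing TRPV1 were dye-loaded with Fluo-8 and read kinetically: 10 s baseline, 3 min after compound (agonist portion), then 2 min after EC20 capsaicin (allosteric enhancer portion). Calcium-bound dye fluorescence at 480/520 nm.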
TRPML1 inh – inhibitors of human TRPML1 channel; TRPML1-inducible cells, Ca2+ dye fluorescence, FDSS; hits give low values; inhibition of EC80 agonist-evoked calcium signal; Q9GZU1; activity change, negative = inhibition, % (concentration not given with the values); 390,000 tested, 0.02% active; AID 624415; in the data active = activity change below about -50%; inconclusive = between about -30% and that limit;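 note: stimulus is agonist 54-4 at its EC80 concentration; % is set by controls: 0 for no effect and ±100 for the full control effect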
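Tet-induced TRPML1-DL cells loaded with Ca8 no-wash calcium dye were read kinetically on FDSS. Compound addition was followed by EC80 agonist 54-4 (4 uM final); inhibition was read over 110 s.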
TRPV1 agonist – agonists of human vanilloid receptor 1 (TRPV1); TRPV1-expressing cells, Fluo-8 calcium influx, agonist mode; activation, % at 8.33 µM; 320,000 tested, 0.19% active; in the data active = activation above about 80%; inconclusive = between about 30% and that limit; note: 0% is about no effect
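TRPV1-expressing cells were cultured overnight at 35.5C and loaded with Fluo-8 calcium dye for 40 to 90 min at room temperature. After a 10 s baseline, compound was added and calcium influx was read kinetically for 3 min (ex 480/em 520 nm).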
TRPML1 ag – activates the human TRPML1 channel. Q9GZU1. TRPML1-expressing cells, Ca2+ dye fluorescence, FDSS. activation, % (no concentration beside the values). 410,000 tested, 0.12% active. AID 624414; in the data active = activation above about 50%; inconclusive = mostly about 30% to 49%; note: 0% is about no effect
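Calcium fluorescence on an FDSS kinetic reader gave the read-out. Tet-induced TRPML1-DL cells were plated overnight, dye-loaded (Ca8 with quencher, 45-90 min, room temperature, dark), then read 110 s after compound addition, and again 110 s after 4uM final 54-4 (EC80).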
Starred values were filed as active, the others as inactive; ? = inconclusive; . = not tested or not shown.

SMILES	TRPV1 PAM	TRPML1 inh	TRPV1 agonist	TRPML1 ag
CCC(C)Sc1ccc([C@H]2N[C@@](CC(C)C)(C(=O)OC)[C@H]3C(=O)N(CC)C(=O)[C@@H]23)cc1 (some centres undefined)	2	10	87*	0
COCCn1nnnc1C(c1ccccn1)N1CCN(c2cc(Cl)ccc2C)CC1 (centres undefined)	3	9	4	14
Cc1nnc(N2CCC(C(=O)NC3CCCCC3)CC2)c2nn(-c3ccccc3)c(C)c12	.	-58*	.	2
COc1ccc(OC)c(C(c2nnnn2C2CCCC2)N2CCc3ccccc3C2)c1 (centres undefined)	-1	10	?	3
CCCCCCC(=O)Nc1ccc(C(=O)N/N=C/c2cccnc2)cc1	13	-2	86*	0
O=C(O)c1ccc(-n2c(/C=C\c3ccc(O)cc3)nc3ccccc3c2=O)cc1	.	54	.	4
CC(C)c1ccc(NC(=O)N2CCOCC2)cc1	-27	-12	95*	0
O=S(=O)(NCC1CCCO1)c1cccc(C(F)(F)F)c1 (centres undefined)	5	-4	0	0
O=C(NCCc1cccc(C(F)(F)F)c1)C1CCC(=O)N(Cc2ccc(Cl)cc2)C1 (centres undefined)	-19	3	23	1
COc1ccc(NC(=O)C(C)(C)Oc2ccc(Cl)cc2)cn1	-35	-22	21	2
O=C1OC(Nc2ccc(F)cc2F)c2ccccc21 (centres undefined)	10	9	-2	0
c1ccc(-c2noc(-c3ccno3)n2)nc1	.	4	.	0
CC(C)(C)NC(=O)C(c1ccc(OCC(N)=O)cc1)N(C(=O)c1cccnc1)C1CC1 (centres undefined)	4	?	-7	1
O=C(Nc1nnc(-c2ccc(Cl)cc2)o1)Nc1ccccc1Cl	17	8	2	1
Cc1nc2cc(-c3cccc(F)c3)nn2c(C)c1CCC(=O)N1CCN(c2ccccn2)CC1	-14	11	-2	0
Cc1cc(C)nc(/N=C(\N)Nc2ccc(OCCC(C)C)cc2)n1	-28	-15	6	97*
Cc1noc(C)c1-c1nc(CSc2ccccc2)no1	?	-4	11	2
COc1ccccc1OCc1nnc(SCC(=O)NCc2ccco2)n1Cc1ccco1	23	-5	0	1
CS(=O)(=O)N(CC(=O)N1CCC(C(N)=O)CC1)C1CCCCC1	-2	15	0	0
O=C(Nc1cccc(C(=O)OCc2cc(=O)n3nc(C4CC4)sc3n2)c1)c1ccc(F)cc1	.	11	.	0
COC(=O)Cc1ccc(NC(=O)c2ccc(C(C)(C)C)cc2)cc1	-11	-6	81*	6
CC(C)(C)c1ccc(C(=O)Nc2ccc(Cl)cc2)cc1	8	-6	80*	1
COc1ccc(CC(=O)NCCCc2ccccc2)cc1OC	-22	2	105*	2
O=C(/C=C/c1ccccc1)CC(O)(c1ccccc1)C(F)(F)F (centres undefined)	2	-6	14	1
CC(C)c1ccc(S(=O)(=O)c2cn(Cc3ccc(F)cc3)c3cc4c(cc3c2=O)OCO4)cc1	3	.	-3	.
SMILES	TRPV1 PAM	TRPML1 inh	TRPV1 agonist	TRPML1 ag
CCCOc1ccc(C(=O)NC(=S)NNC(=O)c2c(-c3ccccc3)noc2C)cc1	-32	39	?	65*
CN(C)c1ccc(/C=C/c2ccc3ccccc3[n+]2[O-])cc1	.	.	.	107*
NS(=O)(=O)c1ccc(NC(=O)COC(=O)C23CC4CC(CC(C4)C2)C3)cc1	11	5	-4	0
O=C(Nc1ccc(N2CCCCCC2)cc1)c1cccc(S(=O)(=O)N2CCOCC2)c1	-2	31	87*	1
Cc1[nH]c2ccccc2c1CC#N	18	-5	-1	0
O=C1c2cccc3c(O)ccc(c23)C(=O)N1Cc1ccccc1	-7	0	?	97*
COCCCn1c(=N)c(C(=O)NC2CCCC2)cc2c(=O)n3cc(C)ccc3nc21	.	-6	.	-1
CCN(CC)S(=O)(=O)c1ccc(C(=O)Nc2ccc(Cc3ccncc3)cc2)cc1	2	-2	81*	2
O=C(Cc1ccc(F)cc1)Nc1nc(-c2ccc(F)cc2)cs1	-31	2	104*	0
Cc1sc(NC(=O)C2CCCCC2)c(C#N)c1-c1ccccc1	-4	-14	1	83*
Cc1ccccc1-c1cc(C(=O)NCc2ccco2)nn1CC1CC(c2cccc([N+](=O)[O-])c2)=NO1 (centres undefined)	.	44	.	0
CC(C)n1c(N2CCN(C(=O)Nc3ccc(F)cc3F)CC2)nc2ccccc21	7	-3	2	0
CCC1(C)NC(=O)N(CC(=O)NCC(=O)Nc2c(C)cc(C)cc2C)C1=O (centres undefined)	-1	-10	-3	-1
CCCCCCn1c(=O)[nH]c2nc3cc(N)ccc3nc2c1=O	1	-10	?	51*
CCCCN(C(=O)c1ccc(S(=O)(=O)N(C)C)cc1)c1ccccc1	-8	-12	14	81*
Cc1ccccc1C(=O)Nc1ccccc1C(=O)N1CCC(C)CC1	0	-12	1	54*
CCc1ccc(OCC(=O)NCCOc2ccccc2)cc1	-6	-1	?	0
Cc1ccc(C(=O)Nc2nc(-c3cccnc3)cs2)o1	-4	-9	7	0
Cc1cc(N2CCCC(C(=O)Nc3ccc4c(c3)CCC4)C2)n2ncnc2n1 (centres undefined)	10	-8	93*	0
Cc1ccccc1CSCC(=O)NC1CCCC1	-11	34	18	-1
O=C(O)CCCC(=O)Nc1nc(-c2ccc(F)cc2)cs1	7	21	3	-1
COc1ccc2[nH]c3c(N4CCC(O)(c5cccc(C(F)(F)F)c5)CC4)ncnc3c2c1	6	-12	12	1
Nc1c(C(=O)c2ccccc2)sc2nsc(SCCN3CCOCC3)c12	-5	-4	106*	?
CNC(=O)Nc1ccc(C2SCCS2)cc1	-25	0	29	0
Cc1cccc(C(=O)NNC(=S)NC(=O)c2cccs2)c1	-6	2	11	66*
SMILES	TRPV1 PAM	TRPML1 inh	TRPV1 agonist	TRPML1 ag
Cc1ccc(Nc2nnc(-c3cc4c(ccc5ccccc54)oc3=O)s2)cc1	.	70	.	15
CC(=O)c1ccc(N2CCN(C(=O)Nc3ccc(C(C)C)cc3)CC2)cc1	9	-7	100*	0
COc1ccc(N2CCN(C3CCCCC3NS(=O)(=O)c3ccc(Cl)cc3)CC2)cc1 (centres undefined)	25	-17	5	63*
Cc1cc2nc3c(=O)n(C4CCCCC4)c(=O)[nH]c3nc2cc1N	-19	-30	?	87*
Cn1nnnc1SCC(=O)NCC(=O)c1ccccc1	6	14	1	0
Cc1cc2c(NC(=O)Nc3ccc(C(C)(C)C)cc3)cccc2nn1	-6	12	114*	0
Cc1cc2c(NC(=O)Nc3ccccc3)cccc2nn1	12	-3	87*	0
